# Where “and” joins values, the source holds several entries; their conditions need not be identical. Equal entries are not always repeated. The panel holds about 79,000 compounds, 15% with a hit somewhere; the sample as a whole holds those more often. Some compounds were tested as several samples or in several runs, with calls that do not always agree. Calls of active or inactive are those of the source. Cut-off read from the data, not from the text of the source: active = growth inhibition above about 70%; inactive = the rest.
# Assay: NCI Yeast Anticancer Drug Screen. Data for the bub3 strain (AID 167)
# Conditions: S. cerevisiae bub3 mutant strain, at 1.2 µM, stronger effect = higher value
# Method in brief: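 Yeast carrying a defined mutation is treated with each compound, and growth is compared with that of vehicle-exposed cells to give inhibition.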
row,Compound,growth inhibition
1,CN(C)CCNC(=O)c1cccc2nc3c(ccc4ccccc43)nc12,1% (inactive)
2,O=S(=O)(CCC[C@H]1[C@@H](CCOCc2ccccc2)C2CCCN1O2)c1ccccc1 (stereo not given in full),1% (inactive)
3,CCC(C)/C(C)=N/NC(N)=O (stereo not given),-2% (inactive)
4,Nc1c([N+](=O)[O-])cc2c3c(cccc13)CC2,-4% (inactive)
5,CC1=Cc2ccc(C)cc2C(=O)C1=O,0% (inactive)
6,C=Cc1c(C)c(O)cc2c1-c1ccc(O)c(C)c1CC2,-9% (inactive)
7,NCC(O)CSCc1ccc(Cl)cc1 (stereo not given),-2% (inactive)
8,C[n+]1c(-c2ccc(NC(=O)c3ccc(C(=O)Nc4ccc(-c5cn6ccccc6[n+]5C)cc4)cc3)cc2)cn2ccccc21,-3% (inactive)
9,CNC(=O)OCc1c(COC(=O)NC)c(C)n(-c2ccc(Cl)c(Cl)c2)c1C,-31% (inactive)
10,[O-]c1c2cc(-[n+]3c(-c4ccccc4)cc(-c4ccccc4)cc3-c3ccccc3)cc1COCCOCCOCCOCCOC2,-4% (inactive)
11,C[Si](C)(C)Cc1ccccc1C(=O)O,6% (inactive)

# Same assay, conditions: S. cerevisiae bub3 mutant strain, at 3.7 µM, stronger effect = higher value
row,Compound,growth inhibition
1,COc1ccc(/C=C2\CCc3ccccc3C2=O)cc1OC,29% (inactive)
2,O=Cc1ccccc1B(O)O,-8% (inactive)
3,CC(=O)CC[N+](C)(C)C,16% (inactive)
4,O=C(O)[C@H]1[C@@H](C2CCCCC2)O[C@@H](C2CCCCC2)O[C@H]1C(F)(F)F,2% (inactive)
5,CN(NC(=O)/C(=C/C=C/c1ccccc1)NC(=O)c1ccccc1)C1=C(Cl)C(=O)[N+](c2ccccc2)=CC1,11% (inactive)
6,CCCCOc1ccc(Nc2c3ccccc3nc3ccccc23)cc1,-55% (inactive)
7,N#C/C(=C1C=C/C(=N\O)C(Cl)=C\1)c1ccccc1,2% (inactive)
8,COc1ccc(C(=O)OCCc2ccccc2)cc1,12% (inactive)
9,Cc1c2ccncc2c(C)c2c1oc1ccccc12,24% (inactive)
10,CCCC#CCOC(=O)c1cc([N+](=O)[O-])cc([N+](=O)[O-])c1,4% (inactive)
11,Nc1nc(Nc2ccccc2)nc(Nc2ccccc2)n1,-3% (inactive)
12,COc1ccc(/C=C2\S/C(=N/Nc3nc(-c4ccccc4)cs3)NC2=O)cc1OC,93% (active)
13,CC(O)CN1C(=O)c2cccc3cc([N+](=O)[O-])cc(c23)C1=O (stereo not given),-6% (inactive)
14,Cn1c(COc2ccc(/C=N/NC(=O)CCC(=O)N/N=C/c3ccc(OCc4c[n+]5ccccc5n4C)cc3)cc2)c[n+]2ccccc12,-6% (inactive)
15,COC1=C(N=[N+]=[N-])C(=O)c2ncccc2C1=O,18% (inactive)
16,CCN(CC)c1ccc(N=Nc2cc(S(=O)(=O)O)ccc2O)c(O)c1,17% (inactive)
17,O=C1C(C(O)(C(F)(F)F)C(F)(F)F)CCC1C(O)(C(F)(F)F)C(F)(F)F (stereo not given),0% (inactive)
18,CN(C)CCNC(=O)c1cccc2nc3c(ccc4ccccc43)nc12,3% (inactive)
19,O=S(=O)(CCC[C@H]1[C@@H](CCOCc2ccccc2)C2CCCN1O2)c1ccccc1 (stereo not given in full),2% (inactive)
20,CCC(C)/C(C)=N/NC(N)=O (stereo not given),-2% (inactive)
21,Nc1c([N+](=O)[O-])cc2c3c(cccc13)CC2,0% (inactive)
22,CC1=Cc2ccc(C)cc2C(=O)C1=O,-3% (inactive)
23,C=Cc1c(C)c(O)cc2c1-c1ccc(O)c(C)c1CC2,-11% (inactive)
24,NCC(O)CSCc1ccc(Cl)cc1 (stereo not given),-2% (inactive)
25,C[n+]1c(-c2ccc(NC(=O)c3ccc(C(=O)Nc4ccc(-c5cn6ccccc6[n+]5C)cc4)cc3)cc2)cn2ccccc21,9% (inactive)
26,CNC(=O)OCc1c(COC(=O)NC)c(C)n(-c2ccc(Cl)c(Cl)c2)c1C,-36% (inactive)
27,[O-]c1c2cc(-[n+]3c(-c4ccccc4)cc(-c4ccccc4)cc3-c3ccccc3)cc1COCCOCCOCCOCCOC2,-6% (inactive)
28,C[Si](C)(C)Cc1ccccc1C(=O)O,8% (inactive)

# Same assay, conditions: S. cerevisiae bub3 mutant strain, at 5.0 µM (retest, dose inferred, filed as 0.5), stronger effect = higher value
row,Compound,growth inhibition
1,COc1ccc(/C=C2\CCc3ccccc3C2=O)cc1OC,25% (inactive)
2,CC(C)c1ccc(O)c(=O)cc1,0% (inactive) and -1% (inactive) and -5% (inactive)
3,O=Cc1ccccc1B(O)O,-83% (inactive)
4,OCC(O)C(O)C(O)C(O)c1nc2ccccc2[nH]1 (stereo not given),6% (inactive) and -5% (inactive)
5,CC(=O)CC[N+](C)(C)C,20% (inactive)
6,O=C(O)[C@H]1[C@@H](C2CCCCC2)O[C@@H](C2CCCCC2)O[C@H]1C(F)(F)F,-20% (inactive)
7,CN(NC(=O)/C(=C/C=C/c1ccccc1)NC(=O)c1ccccc1)C1=C(Cl)C(=O)[N+](c2ccccc2)=CC1,-5% (inactive)
8,CCCCOc1ccc(Nc2c3ccccc3nc3ccccc23)cc1,15% (inactive)
9,N#C/C(=C1C=C/C(=N\O)C(Cl)=C\1)c1ccccc1,37% (inactive)
10,COc1cccc2c1C(=O)c1c(O)c3c(c(O)c1C2=O)CC(O)(C(=O)CO)CC3OC1CC(N)C(O)C(C)O1 (stereo not given),10% (inactive) and 15% (inactive) and 18% (inactive)
11,COc1ccc(C(=O)OCCc2ccccc2)cc1,20% (inactive)
12,Cc1c2ccncc2c(C)c2c1oc1ccccc12,27% (inactive)
13,CCCC#CCOC(=O)c1cc([N+](=O)[O-])cc([N+](=O)[O-])c1,86% (active)
14,Nc1nc(Nc2ccccc2)nc(Nc2ccccc2)n1,-5% (inactive)
15,COc1ccc(/C=C2\S/C(=N/Nc3nc(-c4ccccc4)cs3)NC2=O)cc1OC,94% (active)
16,CCCCCCCCCCCC[N+](C)(C)Cc1ccccc1 (tested in a mixture with another compound),93% (active) and 76% (active)
17,CC(O)CN1C(=O)c2cccc3cc([N+](=O)[O-])cc(c23)C1=O (stereo not given),8% (inactive)
18,Cc1cc(SC#N)ccc1O,15% (inactive) and 2% (inactive) and 13% (inactive)

row,Compound,growth inhibition
1,Cn1c(COc2ccc(/C=N/NC(=O)CCC(=O)N/N=C/c3ccc(OCc4c[n+]5ccccc5n4C)cc3)cc2)c[n+]2ccccc12,-24% (inactive)
2,COC1=C(N=[N+]=[N-])C(=O)c2ncccc2C1=O,-4% (inactive)
3,CCN(CC)c1ccc(N=Nc2cc(S(=O)(=O)O)ccc2O)c(O)c1,24% (inactive)
4,O=C1C(C(O)(C(F)(F)F)C(F)(F)F)CCC1C(O)(C(F)(F)F)C(F)(F)F (stereo not given),-12% (inactive)
5,COc1nc(N)c(N=CC(OC(C)=O)C(OC(C)=O)C(COC(C)=O)OC(C)=O)c(=O)n1C (stereo not given),10% (inactive) and 11% (inactive) and 13% (inactive)
6,CN(C)CCNC(=O)c1cccc2nc3c(ccc4ccccc43)nc12,-40% (inactive)
7,O=S(=O)(CCC[C@H]1[C@@H](CCOCc2ccccc2)C2CCCN1O2)c1ccccc1 (stereo not given in full),22% (inactive)
8,CCC(C)/C(C)=N/NC(N)=O (stereo not given),8% (inactive)
9,Nc1c([N+](=O)[O-])cc2c3c(cccc13)CC2,-20% (inactive)
10,CC1=Cc2ccc(C)cc2C(=O)C1=O,36% (inactive)
11,C=Cc1c(C)c(O)cc2c1-c1ccc(O)c(C)c1CC2,28% (inactive)
12,NCC(O)CSCc1ccc(Cl)cc1 (stereo not given),-13% (inactive)
13,C[n+]1c(-c2ccc(NC(=O)c3ccc(C(=O)Nc4ccc(-c5cn6ccccc6[n+]5C)cc4)cc3)cc2)cn2ccccc21,37% (inactive)
14,Nc1ccccc1SSc1ccccc1N,87% (active) and 13% (inactive) and 89% (active)
15,CCCCCCCCCCCC[N+](C)(C)C,14% (inactive) and 9% (inactive) and 18% (inactive)
16,CNC(=O)OCc1c(COC(=O)NC)c(C)n(-c2ccc(Cl)c(Cl)c2)c1C,8% (inactive)
17,[O-]c1c2cc(-[n+]3c(-c4ccccc4)cc(-c4ccccc4)cc3-c3ccccc3)cc1COCCOCCOCCOCCOC2,-19% (inactive)
18,C[Si](C)(C)Cc1ccccc1C(=O)O,5% (inactive)
